Screens: PubChem, National Center for Advancing Translational Sciences (NCATS)
A selection: hits, their analogues and other compounds. The true share with any hit is near 6.8%.
KB-3-1 cytotox = qHTS assay for MDR1-selective chemotherapeutics: Primary screen using the parental adenocarcinoma cell KB-3-1. KB-3-1 viability, CellTiter-Glo ATP luminescence, 72 h. Potency, µM (doses to about 46.1 µM), hits mostly cytotoxic. 1.4% of 400,000 active. AID 1347075, 2019; also: % is scaled to controls: 0 for no effect and ±100 for the full control effect; nearly all actives have a fitted effect of over 60% in size
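72 h, 37 °C compound treatment of KB-3-1 parental cells; CellTiter-Glo added, 10 min, luminescence read. Data corrected against DMSO-only plates and normalized before curve fitting.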
SW480 rereplic = A quantitative high throughput screen for small molecules that induce DNA re-replication in SW480 colon adenocarcinoma cells | Potency, µM (doses to about 46.1 µM), without a hit: top-dose re-replication activation, most hits filed as activators | 1.8% of 340,000 active | SW480 DNA re-replication, Hoechst DNA content imaging, 48 h; also: % of control where 0% means no effect; nearly all actives have a fitted effect of over 55% in size
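Quantitative HTS format with DMSO vehicle controls; 48 hr drug incubation at 37 C, then 40 min Hoechst staining and scanning imager measurement at 405 nm excitation.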
PTAP TSG101 blk = qHTS Assay for Iinhibitors of HIV-1 Budding by Blocking the Interaction of PTAP/TSG101; AID 493005, 2010; Tumor susceptibility gene 101 protein (Homo sapiens), Q99816; 340,000 tested, under 10 active; Fluorescence polarization, FITC-PTAP peptide / Tsg101 binding; Potency, µM (doses to about 115 µM), without a hit: at the top dose activity change, negative = inhibition, hits mostly inhibitors; active = well fitted inhibition curve with a large enough effect in the main read-out, with a control signal flat, not every such curve was filed as active; inconclusive = small, poorly fitted or top-dose-only effect, or effect the other way, or a change in a side signal; inactive = no such curve, though single readings can be large or run the other way; also: % of control where 0% means no effect
Target sequence (Q99816 whole entry, looked up): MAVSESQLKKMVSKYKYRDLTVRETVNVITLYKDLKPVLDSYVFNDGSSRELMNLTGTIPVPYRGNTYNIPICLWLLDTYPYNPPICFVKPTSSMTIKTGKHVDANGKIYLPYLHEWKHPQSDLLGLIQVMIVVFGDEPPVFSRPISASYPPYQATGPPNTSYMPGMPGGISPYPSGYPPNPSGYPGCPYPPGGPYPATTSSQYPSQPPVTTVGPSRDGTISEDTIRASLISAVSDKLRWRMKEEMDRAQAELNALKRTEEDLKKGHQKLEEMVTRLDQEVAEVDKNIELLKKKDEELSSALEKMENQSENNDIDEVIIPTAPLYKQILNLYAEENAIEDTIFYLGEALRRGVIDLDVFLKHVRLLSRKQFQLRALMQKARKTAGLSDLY
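FP read-out: FITC-PTAP peptide, 50 nM final, binding Tsg101 binding domain, 10 uM final; 20 min, r.t.; 10 mM HEPES pH 7.5, 0.15 M NaCl, 0.01% Tween 20, 3 mM EDTA, 0.1 mM TCEP.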
PINK1 modulator = A Quantitative High throughput Screen to Identify Chemical Modulators of PINK1 Expression | 0.2% of 410,000 active | Potency, µM (top dose mostly 76.6 µM), for the others: at the highest dose activation (PINK1 increase), hits mostly activators | PINK1 immunofluorescence, high-content cytometry, 24 h | AID 624263, 2012; active = well fitted activation curve with a large enough effect; inconclusive = small, poorly fitted or top-dose-only effect; cell line not stated here; also: % of control where 0% means no effect; nearly all actives have a fitted effect of over 65% in size
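Fluorescence from anti-PINK1 antibody, together with nuclear and cell stains, was scanned on a laser-scanning cytometer. Before staining, stable-line cells were incubated 24 hours with compounds at 5 concentrations; primary antibody 12 h at 10 degrees C.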
MCF10A rereplic = A quantitative high throughput screen for small molecules that induce DNA re-replication in MCF 10a normal breast cells | Potency, µM (doses to about 46.1 µM), for inactives: top-dose activity, positive = re-replication, most hits filed as activators | MCF 10A DNA re-replication, Hoechst nuclear intensity, 48 h | AID 624296, 2012 | 2.9% of 350,000 active; also: % of control where 0% means no effect; nearly all actives have a fitted effect of over 50% in size
KB-V1 MDR tox = qHTS assay for MDR1-selective chemotherapeutics: Primary screen using the drug-selected MDR subline cells KB-V1. KB-V1 MDR cells viability, CellTiter-Glo, 72 h. Potency, µM (series often up to 46.1 µM), actives largely listed as cytotoxic. 3.4% of 400,000 active; also: % is scaled to controls: 0 for no effect and ±100 for the full control effect; nearly all actives have a fitted effect of over 60% in size
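Luminescent ATP read-out (CellTiter-Glo, 10 min) measures survival of drug-selected KB-V1 MDR cells after 72 h, 37 degrees C compound exposure. Medium: phenol-red-free DMEM, 10% FBS. Values from fitted concentration-response curves.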
* hit, by the source's call; i = inactive; ? = inconclusive; . = no result shown; ! = not confirmed by another sample; [ ] = another dose, or the depositor's remark. Unless noted, calls follow the shape of the dose curve; as a rule, active = well fitted curve in the direction sought with a large enough effect; inconclusive = small, poorly fitted or top-dose-only effect, or another doubt; inactive = no such curve, though single readings can be large; an effect the other way counts as inactive or inconclusive. Potency is read from the fitted curve at half-maximal effect.

SMILES	KB-3-1 cytotox	SW480 rereplic	PTAP TSG101 blk	PINK1 modulator	MCF10A rereplic	KB-V1 MDR tox
COc1ccc(NC(=O)CC2C(=O)N(C)C(=S)N2CCc2ccccc2F)cc1 (stereo not given)	i	16%	0%	16µM*	?	?
Cc1ccccc1C(=O)N1CCc2ccccc2C1	i	-1%	-9%	3%[38.3 µM]	16µM*	i
COc1ccc(/C=C/c2c([N+](=O)[O-])c(=O)n(C)c(=O)n2C)c(OC)c1	i	-1%	0%	7%	19%	i
CCOC(=O)c1[nH]c2c(c1C)C(=O)CC(c1ccco1)C2 (stereo not given)	i	0.18µM*	2%	9%	9.2µM*	i
COc1ccc(CNC(=O)C2CCCN(S(=O)(=O)c3ccc4c(c3)CCCN4C(C)=O)C2)cc1 (stereo not given)	21µM*!	0%	-3%	-1%	1%	i
CCOc1ccccc1/C=N/n1c(C2CCCCC2)n[nH]c1=S	i	6%	-5%	4%	26µM*	i
CCc1cc2c(C)cc(=O)oc2cc1OC(=O)C1CCCN1C(=O)OC(C)(C)C (stereo not given)	i	18µM*	-1%	2%	11%	i
CCS(=O)(=O)N1CCCC(c2nc(-c3cccc(OC)c3)no2)C1 (stereo not given)	i	-6%	-6%	-4%[38.3 µM]	0%	i
Cc1cc(F)ccc1S(=O)(=O)N1CCCOC1CNC(=O)C(=O)NCCc1c[nH]c2ccccc12 (stereo not given)	?	18%	-3%	-1%	?	3.3µM*
O=C(O)CSc1cc(NS(=O)(=O)c2ccc(Cl)cc2)c2ccccc2c1O	?	?	-7%	-1%	23µM*	?
Brc1cc(Br)c2nc(-c3ccc(N4CCOCC4)cc3)ccc2c1	i	8.2µM*	5%	?	9.2µM*	?
CCC(C)n1c(SCc2ccc(F)cc2Cl)nc2ccsc2c1=O (stereo not given)	.	.	.	-1%	.	.
Cc1cccc(OCC(=O)N(Cc2cccc(Cl)c2)Cc2ccco2)c1C	.	.	.	0%	.	.
COc1cc(-c2ccc3c(=O)c4ccccc4sc3c2)cc(OC)c1OC	i	0.65µM*	1%	2%	3.7µM*	i
CCC1Sc2ccc(S(=O)(=O)N3CCN(c4ccccc4)CC3)cc2NC1=O (stereo not given)	i	?	2%	2%	21µM*	i
COC(=O)c1sccc1NC(=S)N1CCCCC1	i	1%	-2%	0%	0%	i
COc1ccc(NC(=O)CCc2ccccc2)cc1NC(=O)c1ccco1	i	0%	.	1%[38.3 µM]	0%	7.3µM*
Cc1ccc2nc(SCc3ccc([N+](=O)[O-])cc3)[nH]c2c1	?	0%	-6%	2%[38.3 µM]	27%	16µM*
Cc1nn2cc(-c3ccc(-c4ccccc4)cc3)nc2s1	i	8%	1%	1%	6%	?
COc1ccccc1NC(=O)c1sc2nc(-c3cc4cc(Cl)ccc4oc3=O)[nH]c(=O)c2c1C	i	.	.	15%	.	?
Oc1ccc(Cl)cc1C1C=C(c2ccc3c(c2)OCO3)NC(c2ccc(Cl)cc2)N1 (stereo not given)	i	.	.	2%	.	i
CNC(=S)N/N=C/c1ccc(-c2cccc(C(=O)O)c2)o1	15µM*	-77%	-8%	-2%	4%	21µM*
CC1Oc2ccccc2N(CC(=O)NCCCN2CCOCC2)C1=O (stereo not given)	i	-10%	-1%	0%	-6%	i
Cc1ccc(-c2noc(-c3nnn(CC(=O)Nc4cc(C)cc(C)c4)c3N)n2)cc1	.	.	.	-1%	.	.
O=c1[nH]c2ccccc2nc1/C=C/c1ccc(O)cc1	i	18µM*	-2%	-2%	8.2µM*	?
SMILES	KB-3-1 cytotox	SW480 rereplic	PTAP TSG101 blk	PINK1 modulator	MCF10A rereplic	KB-V1 MDR tox
Cc1cc(SCC(=O)c2cccs2)n2nc(C)c(-c3ccc(Cl)cc3)c2n1	i	1%	4%	5%	?	?
COc1cccc(CNC(=O)c2nnn(CC(=O)Nc3ccc(C)c(C)c3)c2N)c1	i	-10%	-1%	13%	-189%[0.0737 µM]	i
CC1(C(=O)Nc2ccc3c(c2)OCO3)Cc2c(-c3ccccc3)ccnc2O1 (stereo not given)	?	.	.	3%	.	?
Cc1cc(C)cc(NC(=O)C(=O)NC(C)c2ccccc2)c1 (stereo not given)	i	.	.	6%	.	i
COCCNC(=O)/C(C#N)=C/c1ccc(-c2ccc(S(=O)(=O)N3CCOCC3)cc2)o1	i	15%	1%	2%	?	i
COc1cc(/C=C(\C#N)c2nnc(N3CCOCC3)n2-c2ccccc2)ccc1O	i	6.5µM*	0%	2%	1%	i
O=[N+]([O-])c1ccc(/C=[N+](\[O-])[C@@H]2CCCC[C@@H]2/[N+]([O-])=C/c2ccc([N+](=O)[O-])o2)o1	?	2.9µM*	-2%	1%	23µM*	21µM*
CC1CCc2nc(NC(=O)Nc3ccc4c(c3)OCO4)sc2C1 (stereo not given)	13µM*	1%	-1%	11%	?	i
O=c1oc2ccccc2c(Nc2cc3ccccc3cc2O)c1[N+](=O)[O-]	15µM*	?	0%	?	2.1µM*	?
Cc1c(C(=O)N2CCCCCC2)sc2ncnc(NCC3CCCO3)c12 (stereo not given)	.	.	.	-1%	.	.
COCC(=O)Nc1cc(C(=O)N2CC3(C)CC2CC(C)(C)C3)c2c(c1)nc(-c1ccncc1)n2C (stereo not given)	.	.	.	0%	.	.
CSc1ccc(-c2nc3cccc(C)n3c2Nc2ccc3c(c2)OCO3)cc1	i	.	.	2%	.	i
Cc1ccc(-c2cn3nc(-c4ccccc4)c(-c4ccccc4)nc3n2)cc1	i	18µM*	?	-1%	?	i
c1ccc2sc(-c3cc4c(c(OC5CCOC5)c3)OCCN(Cc3cccn3-c3nccs3)C4)nc2c1 (stereo not given)	.	.	.	-1%	.	.
COc1cc2c(c(OC)c1OC)-c1ccc(OC)c(=O)cc1[C@@H](N(C)CC#CCO)CC2	0.052µM*	?	1%	20%	?	?
Cn1cnc([N+](=O)[O-])c1Oc1ccc2ccccc2c1	?	6.5µM*	-1%	-1%	4.1µM*	?
COc1cccc(C(=O)N2CCCC(c3nc(SCCN4CCOCC4)ncc3C)C2)c1 (stereo not given)	.	.	.	2%	.	.
Cc1c(C(=O)C(=O)N2CC=C(c3ccccc3)CC2)c2ccccc2n1C	2.9µM*	7.3µM*	-6%	2%	2.3µM*	3.7µM*
